# HT1080 IDH1KD tx: qHTS for induction of synthetic lethality in tumor cells producing 2HG: qHTS for the HT-1080-IDH1KD cell line. HT-1080 IDH1 knockdown viability, ATP luminescence, 48 h. hit rate 2% among 360,000. Potency, µM (series often up to 46.1 µM), without a hit: at the highest dose activity, negative = toxicity, usual class: cytotoxic;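 note: potency is the fitted concentration of half-maximal effect; 0% = DMSO wells and -100% = cell-free medium wells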
#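 CellTiter-Glo luminescence after 48 h compound exposure at 37 degrees C of IDH1-knockdown HT-1080 cells in 5% FBS RPMI. %Activity scaled between DMSO wells and cell-free media wells, with curves fitted and assigned curve classes.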
# IL-1B inflam inh: qHTS for Inhibitors of Inflammasome Signaling: IL-1-beta AlphaLISA Primary Screen; AID 743279, 2014; THP-1 LPS/ATP IL-1B secretion, AlphaLISA, 16 h; active compounds read low; activity change, % at 57.5 µM; hit rate 4.7% among 360,000; in the data active = activity change below about -50%; inconclusive = mostly about -30% to -49%; note: % is set by controls: 0 for no effect and ±100 for the full control effect
#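 THP-1 cells pretreated 1 hr with compounds (up to 57.5 uM final), then stimulated with LPS (250 ng/mL final) plus ATP (1.25 mM final); secreted IL-1B measured by AlphaLISA after 16 hr, decreased signal indicating inhibition.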
# Giardia killer: Small Molecules that selectively kill Giardia lamblia: qHTS; Giardia lamblia trophozoite viability; activity change, % at 7.66 µM, hits read low; hit rate 0.15% among 340,000; in the data active = activity change below about -80%; inconclusive = between about -30% and that limit;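 note: parasites exposed to compound for two days anaerobically before the ATP read; % is set by controls: 0 for no effect and ±100 for the full control effect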
#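 Trophozoite viability was measured as ATP-dependent luminescence, read 15-30 min after reagent addition. Before that, parasites at 100 cells/well were exposed to compounds for 48 h, anaerobically, at 37 deg C.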
# HT1080NT lethal: qHTS for induction of synthetic lethality in tumor cells producing 2HG: qHTS for the HT-1080-NT fibrosarcoma cell line; HT-1080-NT fibrosarcoma viability, CellTiter-Glo ATP luminescence, 48 h; Potency, µM (titrated, usually from 46.1 µM), inactives show at the highest dose activity, negative = less viability, most hits filed as cytotoxic; hit rate 1.6% among 360,000;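 note: NT is the 2HG producing partner of a matched IDH1 knockdown line; potency is the fitted concentration of half-maximal effect; 0% = DMSO-treated cells and -100% = media-only wells without cells; nearly all actives have a fitted effect of over 55% in size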
#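 Compounds were tested in concentration-response format on HT-1080-NT cells for 48 hours at 37 degrees C. Cell viability came from CellTiter-Glo luminescence; curves were classified by r2, response magnitude and activity.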
# TGFb inhibitor: qHTS for Inhibitors of TGF-b; HepG2 CAGA-GFP TGF-b/SMAD3 reporter, GFP fluorescence, 18 h; TGF-beta stimulated, 500 pg/mL final; Potency, µM (top dose mostly 46.1 µM), for inactives: top-dose activity, negative = inhibition, most hits filed as inhibitors; hit rate 1.2% among 410,000; AID 588855, 2011; note: potency is the fitted concentration of half-maximal effect; % is set by controls: 0 for no effect and ±100 for the full control effect; nearly all actives have a fitted effect of over 65% in size
#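 Cell-based qHTS in HEPG2 carrying a CAGA-GFP Smad reporter; compounds added before 500 pg/mL final TGF-beta, 18 h incubation at 37 degrees C, GFP fluorescence quantified per cell by imaging cytometry.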
# HepG2 viability: qHTS for Inhibitors of TGF-b: Cytotox Counterscreen; Potency, µM (highest dose often 46.1 µM), for the others: at the top dose activity change, negative = cytotoxicity, hits mostly cytotoxic; HepG2 CAGA-GFP viability, ATP luminescence, 18 h; hit rate 0.76% among 410,000; note: potency is the fitted concentration of half-maximal effect
#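 HepG2 CAGA-GFP cells (1000/well, DMEM with 1% FBS) received compound, then TGF-beta at 500 pg/mL final, and were incubated 18 hours at 37 degrees C. Viability was read by CellTiter-Glo luminescence. Media-only wells were set as complete cell-killing and DMSO as no toxicity.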
# Numbers without * were called inactive; ? = inconclusive; . = no result given; ! = a repeat was not active; [ ] = remark or other dose. This is a sample that favours compounds with a hit; in the whole collection about 6.5% have one here. Unless noted, calls come from the whole dose curve; as a rule, active = well fitted curve in the direction sought with a large enough effect; inconclusive = small, poorly fitted or top-dose-only effect, or another doubt; inactive = no such curve, though single readings can be large; an effect the other way counts as inactive or inconclusive.
SMILES,HT1080 IDH1KD tx,IL-1B inflam inh,Giardia killer,HT1080NT lethal,TGFb inhibitor,HepG2 viability
Cc1nc(N)nc(N)c1-c1ccc(Cl)c(Cl)c1,0.581µM*,-10.9,2.5,?,?,0.631µM*
Cc1nc(SCC(=O)Nc2ccccc2Cl)c2c(C)c(C)sc2n1,-17.3%,1.8,20.6,-6.5%,-12.5%,-5.7%
CCN(CCNCC(O)COCc1ccc(Cl)cc1)c1cccc(C)c1 (stereo unspecified),?,.,-13.2,16.4µM*,?,-92.1%
CCC(=O)Nc1ccc(/C(C)=N\NC(=O)c2ccc(C)s2)cc1,11.7%,-28.5,-28.3,2.7%,-12.2%,4.9%
O=C1SCCN1N=Cc1ccc([N+](=O)[O-])o1,-4.8%,9.3,-84.8*,?,?,-52.3%
O=C(Nc1ccccc1-c1ccccc1)c1ccc(Cl)c([N+](=O)[O-])c1,?,-100.3*,-1.1,?,-21.2%,-7.3%
COc1ccc(NS(=O)(=O)c2ccc(C)c(C(=O)NCCCn3ccnc3)c2)cc1,3.1%,17.3,.,5.3%,-4.8%,11.5%
CCOC(=O)C1=CCN(S(=O)(=O)c2ccccc2C)C1c1cccc(Cl)c1 (stereo unspecified),?,12.5,.,-17.7%,.,.
Cc1ccccc1C(NC(=O)C1CCN(Cc2ccc(Oc3ccccc3)cc2)CC1)c1ccsc1 (stereo unspecified),?,?,.,20.6µM*,2.7%,-28.9%
NC(=O)c1nsc(C(=O)N(c2cccc(F)c2)C(C(=O)NCc2ccccc2)c2ccc(O)cc2)c1N (stereo unspecified),-8.1%,-50.7*,27.3,-0.7%,-7.6%,-15.4%
CC(=O)Nc1cc2oc3ccccc3c2cc1[N+](=O)[O-],-7.3%,7.8,-11.2,-6.3%,4.2%,-28.6%
COc1ccc2c(c1)c1c(c(=O)n(-c3ccc(F)c(Cl)c3)c(=O)n1Cc1ccccc1F)n2C,.,.,.,.,0.0%,-8.8%
COc1cc(S(=O)(=O)NCCOC23CC4CC(CC(C4)C2)C3)c(OC)cc1Cl,5.6%,-55.4*,-19.5,8.6%,?,1.2%
Cc1ccc(-c2nc(Nc3ccc(N4CCOCC4)cc3)c3ccccc3n2)cc1,20.6µM*,.,-4.8,18.4µM*,?,-39.3%
Cc1ccc2nc3c(c(Nc4ccccc4)c2c1)CCC3,?,.,-2.6,?,12.6µM*,-41.8%
c1ccc(CNc2ncn[nH]2)cc1,8.0%,19.3,.,3.3%,-4.6%,-16.6%
Cc1ccc(OCC(=O)NNC(=O)C(=O)NC(C)(C)C)cc1,0.2%,-4.9,11.0,15.4%,-4.9%,9.8%
Cc1ccc(Oc2nc3ccccn3c(=O)c2/C=C(\C#N)C(=O)Nc2c(C)n(C)n(-c3ccccc3)c2=O)cc1,0.4%,-60.6*,-15.4,-0.4%,-11.8%,-8.3%
COCCNc1c(-c2cc3ccc(C)c(C)c3[nH]c2=O)nc2ccccn12,6.2%,-58.8*,16.3,8.7%,0.4%,-0.3%
CCCN(CCC)S(=O)(=O)c1ccc(Cl)c([N+](=O)[O-])c1,23.1µM*,-102.8*,7.7,?,?,-22.8%
CCOC(=O)C1(C)Oc2cccnc2NC1=O (stereo unspecified),0.2%,-69.7*,8.0,3.1%,-3.0%,-12.4%
CCOC(=O)Cc1csc(NC(=O)CCS(=O)(=O)Cc2ccccc2)n1,10µM*,2.4,0.2,?,-4.4%,1.1%
Oc1ccc(/C=N/N2CCN(C3c4ccccc4-c4ccccc43)CC2)cc1O,?,?,5.1,-27.9%,-38.4%,-29.6%
CCCCCCC[C@@H](C/C=C/CCC(=O)N(C)C/C(=C/Cl)C/C(=C\C(=O)N1C[C@H](O)CC1=O)OC)OC,?,-70.6*,-11.3,23.1µM*,15.8µM*,-104.0%
CCOC(=O)c1cc(S(=O)(=O)N2CCN(c3ccccc3F)CC2)[nH]n1,.,.,.,.,-12.9%,-30.1%
SMILES,HT1080 IDH1KD tx,IL-1B inflam inh,Giardia killer,HT1080NT lethal,TGFb inhibitor,HepG2 viability
CCc1ccc(/C=C/c2c[nH]c3ccccc23)[n+](CC)c1,?,-23.7,16.6,?,?,-4.2%
O=C(COc1cccc(C(F)(F)F)c1)Nc1ccccc1N1CCCCC1,-1.2%,22.6,10.8,1.8%,1.6%,-10.4%
CC(C)(C)c1ccc(C(O)c2ncc(-c3ccccc3)[nH]2)cc1 (stereo unspecified),?,-24.1,.,-27.8%,-11.1%,-14.6%
COC(=O)C1=C(C(=O)OC)[C@]2([C@@H]3CC=CCN[C@@H](Cc4ccccc4)C(=O)N3Cc3ccccc3)C=C[C@H]1O2,5.7%,9.9,-15.9,9.1%,?,-23.4%
S=c1[nH]nc(C2CC2c2ccc(Cl)cc2)n1-c1ccc(Cl)cc1 (stereo unspecified),-11.0%,-102.2*,18.4,-6.7%,?,-29.6%
COc1ccc2[nH]c(C)c(CN3CCC(C)CC3)c(=O)c2c1,1.3%,22.7,16.5,0.0%,24.6%,-0.7%
CCc1nc2ccc(C(=O)Nc3cc(-c4ccccc4)ccc3OC)cn2c1N(C)Cc1nccs1,23.1µM*,-79.9*,.,?,?,-32.3%
COc1ccccc1CNCc1ccc(C)cc1,9.3%,-7.8,1.8,8.0%,0.1%,0.4%
CCn1c(=O)cc(OCC(=O)N(C)c2cc(Cl)ccc2C)c2ccccc21,.,.,.,.,?,-31.3%
CC(C)NC(=S)NC(=O)c1ccc(-c2ccccc2)cc1,-17.1%,-56.9*,-1.1,-2.0%,-13.8%,-27.8%
Oc1cccc(/C=N/Nc2cc(N3CCOCC3)nc(N3CCOCC3)n2)c1,3.3%,-54.0*,14.0,-3.0%,4.8%,-57.9%
CC(=O)c1ccc(NC(=O)Nc2ccc(Cl)cc2)cc1,-23.2%,-98.9*,-23.3,-19.2%,?,-32.4%
Cc1cc2oc(=O)cc(Cn3ncc(Cl)c(Cl)c3=O)c2cc1Cl,3.26µM*,-100.9*,21.5,?,?,-29.6%
COc1cc(C(=O)Nc2ccc3nc4n(c(=O)c3c2)CCCCC4)cc(OC)c1OC,18.4µM*,26.2,-18.5,?,-1.7%,-12.8%
Nc1c(C(=O)N/N=C/c2ccccc2Cl)oc2nc(-c3ccccc3)cc(-c3ccco3)c12,1.9%,.,-15.9,-4.8%,-26.3%,-26.3%
CC(C)(C)NCC(O)Cn1cc(C=O)c2ccccc21 (stereo unspecified),-0.8%,0.3,-21.3,-6.4%,-10.0%,-20.3%

# Bioassay records deposited in PubChem by National Center for Advancing Translational Sciences (NCATS).
